According to PubChem BioAssay AID623866 (Sanford-Burnham Center for Chemical Genomics, 2012):
Some of the results follow. Calls of active or inactive are those of the source. The rule behind the calls is not given here.

These molecules were tested against Tyrosine-protein phosphatase non-receptor type 5 (Homo sapiens) (UniProt P54829) (assay: retest of PTPN5 enzyme inhibition – biochemical, fluorescence intensity, single concentration, confirmation (AID 623866;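 note: 0% = enzyme with substrate plus DMSO and 100% = substrate without enzyme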)). Conditions: recombinant STEP, OMFP fluorogenic substrate, at 20 µM, active compounds read high.
Sequence of Tyrosine-protein phosphatase non-receptor type 5 (Homo sapiens) (P54829 whole entry, looked up): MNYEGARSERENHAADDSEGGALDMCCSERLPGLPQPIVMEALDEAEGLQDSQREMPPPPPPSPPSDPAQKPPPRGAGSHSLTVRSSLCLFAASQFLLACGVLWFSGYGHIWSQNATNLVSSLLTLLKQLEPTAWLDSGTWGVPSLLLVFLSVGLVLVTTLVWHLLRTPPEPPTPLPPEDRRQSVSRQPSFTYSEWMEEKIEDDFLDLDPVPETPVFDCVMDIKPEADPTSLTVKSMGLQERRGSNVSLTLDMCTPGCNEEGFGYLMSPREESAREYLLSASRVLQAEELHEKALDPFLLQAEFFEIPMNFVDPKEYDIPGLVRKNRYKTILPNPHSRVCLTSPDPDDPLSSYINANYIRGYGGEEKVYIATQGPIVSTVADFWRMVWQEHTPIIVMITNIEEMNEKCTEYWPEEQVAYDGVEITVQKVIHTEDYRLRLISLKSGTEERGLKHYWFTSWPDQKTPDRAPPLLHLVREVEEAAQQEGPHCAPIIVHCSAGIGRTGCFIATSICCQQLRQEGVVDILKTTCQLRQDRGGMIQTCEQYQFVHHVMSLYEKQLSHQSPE

SMILES	inhibition
N#Cc1ccc(C(=O)Nc2cccc3cccnc23)c(F)c1	-3.4% (inactive)
C/C(=N\Nc1ccc(S(N)(=O)=O)cc1[N+](=O)[O-])c1cccs1	64.7% (active)
Cc1ccc(CNC(=O)CSc2nnc3c(n2)[nH]c2ccc(F)cc23)cc1	-0.633% (inactive)
O=C(N/N=C/c1cccc(Br)c1)c1ccc(N2CCCC2=O)cc1	41.4% (active)
O=C(N/N=C/c1coc2ccccc2c1=O)c1cc2ccccc2o1	24.4% (active)
CCCS(=O)(=O)N1CCCC(C(=O)NCc2ccco2)C1 (centres undefined)	1.82% (inactive)
Cc1ccccc1CC1(CO)CCCN(C(=O)c2cc(-c3ccccc3)no2)C1 (centres undefined)	0.313% (inactive)
Cc1ccc(OCC(=O)Nc2ccc(-c3nc4ncccc4o3)cc2)cc1	23.6% (inactive)
O=C(COc1cccc(F)c1)Oc1ccc(C(=O)c2ccccc2)cc1	12.2% (inactive)
COc1ccc2[nH]c(=O)c(-c3noc(-c4ccc(F)cc4)n3)cc2c1	8.96% (inactive)
C/C=C/C(=O)Nc1ccc(N2CCN(c3ccc(C(F)(F)F)cn3)CC2)nc1	12.4% (inactive)
N#Cc1c(-c2cccs2)nc(SCC(=O)c2ccc(Br)cc2)[nH]c1=O	103% (active)
COCc1c(C(=O)N/N=C/C2CC=CCC2)nnn1-c1nonc1N (centres undefined)	-1.89% (inactive)
Cc1ccn2c(-c3csc(Nc4ccc(C(=O)O)cc4)n3)c(C)nc2c1	-1.96% (inactive)
Cc1ccc(S(=O)(=O)c2c[nH]c3ccc(Cl)cc3c2=O)cc1	23.8% (active)
O=C(NN=Cc1ccccc1O)NN=Cc1ccccc1O	90.1% (active)
Nc1c(Cl)cc(-c2csc(N3CCCC3c3nc4cc(Cl)c(Cl)cc4n3CCOCCO)n2)cc1Cl (centres undefined)	20.3% (inactive)
Cc1cc(C(=O)N2CCN(c3ccccn3)CC2)c(C)o1	7.4% (inactive)
O=C(CSC(=S)N1CCCCC1)c1c(F)cccc1F	-5.75% (inactive)
CCc1ccc(NC(=O)CS(=O)CC(=O)NCCCc2ccccc2)cc1 (centres undefined)	-4.12% (inactive)
COCCN(C(=S)Nc1ccccc1OC)C1CCN(C(C)C)CC1	7.61% (inactive)
O=C(Nc1cccnc1)c1cc2cc(Br)ccc2oc1=O	8.13% (inactive)
Cc1ccc(-c2nnc(-c3ccc(NC(=O)c4cccs4)cc3)o2)cc1	10.7% (inactive)
Cc1c(CCC(=O)O)c(=O)oc2c(C)c(OCc3ccccc3Cl)ccc12	42.7% (active)
